{
  "source": "PubChem BioAssay (NCATS)",
  "note": "Inconclusive results are not listed. The source made the active and inactive calls. Calls follow the shape of the dose curve; as a rule, active = well fitted inhibition curve with a large enough effect in the polarisation, with a control signal flat (not every such curve was filed as active); inconclusive = small, poorly fitted or top-dose-only effect, or effect the other way; inactive = flat fitted curve, though single readings scatter; the % refers to the polarisation. Potency is read from the fitted curve at half-maximal effect.",
  "data": [
    {"biological_target": "Peptidyl-prolyl cis-trans isomerase NIMA-interacting 1 (Homo sapiens) (UniProt Q13526)", "sequence (Q13526 whole entry, looked up)": "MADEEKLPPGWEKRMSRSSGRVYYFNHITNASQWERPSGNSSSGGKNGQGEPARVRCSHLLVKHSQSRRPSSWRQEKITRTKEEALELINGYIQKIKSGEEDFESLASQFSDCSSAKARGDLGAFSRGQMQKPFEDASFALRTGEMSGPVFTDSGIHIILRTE", "assay": "qHTS Validation Assay to Find Inhibitors of Pin1 (AID 504536);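 as to activity, negative = inhibition: 0% = full Pin1 enzyme wells and -100% = no-enzyme wells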", "conditions": "Pin1 fluorescence polarization peptide binding assay; series mostly up to 57.5 µM; activity, negative = inhibition: at the top concentration", "how_it_was_run": "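Fluorescence polarization competition: compounds (titration) displace HiFluor-488-labeled Pin1-1b peptide from Pin1 (0.3 uM final) in pH 7.5 HEPES buffer with DTT, 10 min at room temperature; %Activity normalized to no-enzyme wells, curves fitted.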", "values": [
      {"smiles": "N[C@@H](CCCC(=O)O)C(=O)O", "activity, negative = inhibition": "-3.57% (inactive)"},
      {"smiles": "CSC(N)=NCCC[C@H](N)C(=O)O", "activity, negative = inhibition": "2.06% (inactive)"},
      {"smiles": "NCCCCN=C(N)N", "activity, negative = inhibition": "7.65% (inactive)"},
      {"smiles": "C#CCn1c(=O)c2c(ncn2C)n(C)c1=O", "activity, negative = inhibition": "-0.0327% (inactive)"},
      {"smiles": "O=C(O)Cc1c[nH]c2ccc(O)cc12", "activity, negative = inhibition": "3.23% (inactive)"},
      {"smiles": "COc1cc(N)c(Cl)cc1C(=O)OCCN1CCCCC1", "activity, negative = inhibition": "1.18% (inactive)"},
      {"smiles": "c1ccc(C2CN3CCSC3=N2)cc1", "note": "(configuration not stated)", "activity, negative = inhibition": "6.23% (inactive)"},
      {"smiles": "NCCS(=O)O", "activity, negative = inhibition": "-7.98% (inactive)"},
      {"smiles": "Oc1ccc(Cn2cc[nH]c2=S)cc1", "activity, negative = inhibition": "-5.75% (inactive)"},
      {"smiles": "COc1ccc(-c2ccc(N)[n+](CCCC(=O)O)n2)cc1", "activity, negative = inhibition": "1.05% (inactive)"},
      {"smiles": "CC(C)Cn1c(=O)n(C)c(=O)c2[nH]cnc21", "activity, negative = inhibition": "-11.8% (inactive)"},
      {"smiles": "Cn1cc(C(F)(F)F)nc1-c1ccc(OCC(O)CNCCOc2ccc(O)c(C(N)=O)c2)cc1", "note": "(configuration not stated)", "activity, negative = inhibition": "0.583% (inactive)"},
      {"smiles": "Cn1c(=O)c2c(nc(/C=C/c3cccc(Cl)c3)n2C)n(C)c1=O", "activity, negative = inhibition": "-3.25% (inactive)"},
      {"smiles": "Cn1cc(C(=O)OCC2CCN(CCNS(C)(=O)=O)CC2)c2ccccc21", "activity, negative = inhibition": "4% (inactive)"},
      {"smiles": "NC/C=C\\C(=O)O", "activity, negative = inhibition": "-2.52% (inactive)"},
      {"smiles": "Nc1ccc(-c2nc3ccc(-c4nc5ccc(N)cc5[nH]4)cc3[nH]2)cc1", "activity, negative = inhibition": "-10.5% (inactive)"},
      {"smiles": "NC(=O)c1cc[n+](CC2=C(C(=O)O)N3C(=O)[C@@H](NC(=O)[C@@H](c4ccccc4)S(=O)(=O)[O-])[C@H]3SC2)cc1", "Potency": "9.53 µM (active)"},
      {"smiles": "N[C@@H](Cc1c[nH]c2ccccc12)C(=O)O", "activity, negative = inhibition": "1.84% (inactive)"},
      {"smiles": "CN[C@H](CC(=O)O)C(=O)O", "activity, negative = inhibition": "-4.53% (inactive)"},
      {"smiles": "CCCCCCCCCC[Si](C)(C)CCC(=O)NC(Cc1ccc(C)cc1)c1ccccc1", "note": "(configuration not stated)", "activity, negative = inhibition": "1.18% (inactive)"},
      {"smiles": "Cc1cccc(C)c1OCC(N)C(C)C", "note": "(configuration not stated)", "activity, negative = inhibition": "4.09% (inactive)"},
      {"smiles": "Cn1ccnc1", "activity, negative = inhibition": "1.3% (inactive)"}
    ]}
  ]
}
